Measurements reported in PubChem BioAssay (NCI).
This is part of a sample that, as a whole, favours compounds with a hit. Of some 79,000 tested, about 15% had one in any assay. The source made the active and inactive calls. No stated cut-off is given here; in the data, active means growth inhibition above about 70%; inactive means the rest.

What was measured:
[1] = NCI Yeast Anticancer Drug Screen. Data for the rad50 strain (AID 155);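 further: 0% = growth of vehicle-only cultures of the same strain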; details: S. cerevisiae rad50 strain growth inhibition; at 50.0 µM; hits give high values
Summary of the method: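 Yeast carrying a defined DNA repair defect were exposed to test compounds, and growth was compared with vehicle-treated controls to give percent inhibition.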

[2] = NCI Yeast Anticancer Drug Screen. Data for the mec2-1 strain (AID 157); details: S. cerevisiae mec2-1 strain, at 50.0 µM, hits give high values
Summary of the method: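 Readout is yeast growth inhibition, normalised to vehicle-treated controls, in the mec2-1 strain exposed to compound.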

[3] = NCI Yeast Anticancer Drug Screen. Data for the sgs1 mgt1 strain (AID 161);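 further: 0% = growth of cultures given vehicle only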; details: S. cerevisiae sgs1 mgt1 strain, at 50.0 µM, hits give high values
Summary of the method: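 This yeast growth screen uses a strain with defined DNA-repair lesions; compound-treated growth is compared with vehicle-treated growth.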

[4] = NCI Yeast Anticancer Drug Screen. Data for the cln2 rad14 strain (AID 165);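 further: 0% = growth equal to vehicle treated cultures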; details: S. cerevisiae cln2 rad14 strain, at 50.0 µM, hits give high values
Summary of the method: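 Relative to vehicle controls, growth inhibition of compound-treated cln2 rad14 yeast was recorded.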

[5] = NCI Yeast Anticancer Drug Screen. Data for the bub3 strain (AID 167); details: S. cerevisiae bub3 mutant strain, at 50.0 µM, hits give high values
Summary of the method: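 Compounds were applied to a genetically altered yeast strain carrying a cell-cycle control defect. Growth inhibition was scored against vehicle-treated controls.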

[6] = NCI Yeast Anticancer Drug Screen. Data for the mlh1 rad18 strain (AID 175); details: S. cerevisiae mlh1 rad18 strain growth inhibition; at 50.0 µM; hits give high values
Summary of the method: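 Test agents were incubated with a yeast strain of defined genotype (DNA damage repair defect). Inhibition of growth was derived by comparison with vehicle-exposed cultures.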

Measured: growth inhibition

CCC(=N\NC(=S)NC)/C(C)=N\NC(=S)NC
inactive: [1] -8.3% | [2] -6.4% | [3] -6.5% | [4] -36.1% | [5] 9.1% | [6] -14.2%

ClCCOCCOc1ccccc1Cl
inactive: [1] -24% | [2] -13.8% | [3] -8.1% | [4] -9.95% | [5] -22.1% | [6] -7%

COc1ccc(C2COc3cc4c(cc3C2)OCO4)cc1 (stereo not drawn)
inactive: [1] -22.4% | [2] -26.1% | [3] -20.6% | [4] -2.3% | [5] 20.1% | [6] 4.9%

CCCCc1c(O)c(N=NC(N)=S)c2ccccc2c1O
inactive: [1] 14.9% | [2] 8.45% | [3] 36.8% | [4] -22.1% | [5] 32.6% | [6] 43.5%

O=C1C(=Cc2ccco2)C(=O)C2CCCCC12 (stereo not drawn)
inactive: [1] 6.8% | [2] -9% | [3] -10.8% | [4] 13% | [5] 2.4% | [6] 13.6%

Brc1c2ccccc2cc2ccccc12
inactive: [1] 22% | [2] 29.8% | [3] 25% | [4] -8.8% | [5] 63.4% | [6] 42.6%

S=C(Nc1ccccc1)N1N=C2c3ccccc3CC[C@H]2[C@@H]1c1ccccc1
inactive: [1] -24.3% | [2] -37.9% | [3] -37.5% | [4] -1% | [5] -28.2% | [6] -58.5%

O=[N+]([O-])c1cc([N+](=O)[O-])c2ccccc2c1NS(=O)(=O)c1ccc(Br)cc1
active: [6] 70.5%
inactive: [1] 7.35% | [2] 18.9% | [3] 36.4% | [4] 0.7% | [5] 36%

C(=N/Nc1ccccn1)/NN/C=N/Nc1ccccn1
inactive: [1] -7.6% | [2] 6.25% | [3] -3.8% | [4] 7.1% | [5] -2.45% | [6] -4.9%

C=C(CCC(Cl)C(COS(=O)(=O)c1ccc(C)cc1)OC(CCCO[Si](c1ccccc1)(c1ccccc1)C(C)(C)C)OCC)[Si](C)(C)C (stereo not drawn)
active: [5] 73%
inactive: [1] 68.2% | [2] 65.7% | [3] 60.6% | [4] 69.1% | [6] 58.4%

c1cc2c3c(cccc3c1)N=S=N2
inactive: [1] 25.4% | [2] -7.45% | [3] 10.1% | [4] -62.6% | [5] 20.9% | [6] 12.2%

COc1ccc(Cl)cc1NC(=O)Nc1ccc(F)c([N+](=O)[O-])c1
inactive: [1] 10% | [2] 38% | [3] 29.2% | [4] -9.8% | [5] 33.5% | [6] 23.8%

COc1ccccc1-n1nnc2c(N)nc(N)nc21
inactive: [1] 7.05% | [2] -12.2% | [3] -13.2% | [4] 4.05% | [5] -22.1% | [6] -9.25%

NS(=O)(=O)c1ccc(NC(=O)Nc2cccc(C(F)(F)F)c2)cc1
inactive: [1] 23.9% | [2] 2.55% | [3] 12.8% | [4] 12.3% | [5] 23.8% | [6] 9.85%

COc1ccc(/C=C2\CCC/C(=C\c3ccc(O)c(CN4CCCCC4)c3)C2=O)cc1
active: [1] 89.2% | [2] 85.5% | [3] 91.2% | [4] 83% | [5] 89.1% | [6] 91.2%

CCCC1OC(C2CC=CCC2C)OCC1CC (stereo not drawn)
inactive: [1] -9.25% | [2] 6.55% | [3] 2.95% | [4] -17.9% | [5] -3.45% | [6] -46%

CC1(c2ccc[n+](Cc3ccccc3)c2)OCCO1
inactive: [1] -15.7% | [2] -31.1% | [3] -12.8% | [4] -11.2% | [5] -39.6% | [6] -27.1%

CC(Cc1nc2ccccc2[nH]1)Cc1nc2ccccc2[nH]1
inactive: [1] -7% | [2] 17.4% | [3] 7.1% | [4] 21.4% | [5] 2.3% | [6] 15.6%

Nc1nc(N)nc(-c2ccco2)n1
inactive: [1] -15.1% | [2] -6.6% | [3] -27.1% | [4] -81.8% | [5] -0.85% | [6] -5.2%

COc1ccccc1N=Nc1c(-c2cccs2)nn(C(=S)SC)c1C(F)(F)F
inactive: [1] -3.5% | [2] 10.2% | [3] -21.6% | [4] -3.9% | [5] 18.7% | [6] 30.8%

C[n+]1ccccc1/C=C/c1ccc2c(c1)OCO2
inactive: [1] 18.3% | [2] 5.9% | [3] 22.5% | [4] -0.45% | [5] 29.9% | [6] 6.6%

NS(=O)(=O)c1ccc(N=Nc2c[nH]c(=O)c(O)c2)cc1
inactive: [1] 3.45% | [2] 4.95% | [3] -9.55% | [4] -37.4% | [5] -60.4% | [6] 2.3%

CC(=O)NC1c2ccccc2C(C)(C)C12CCC1(CC2)OCCO1 (stereo not drawn)
inactive: [1] -33.5% | [2] -17.1% | [3] -4.8% | [4] 0.05% | [5] -3.8% | [6] -40.8%

CCCCCN(C(=O)c1ccccc1C(=O)N(CCCCC)c1ccccc1)c1ccccc1
inactive: [1] 15.3% | [2] 7.85% | [3] 15.8% | [4] 30.6% | [5] 3.4% | [6] 42%

Nc1ccc(NC(=S)Nc2ccccc2)cc1
inactive: [1] -2.35% | [2] -18.3% | [3] -3.15% | [4] 2.2% | [5] -7.05% | [6] -12.7%

CCN(CC)C(=O)C(C)n1cc(C)c(=O)[nH]c1=O (stereo not drawn)
inactive: [1] -32.2% | [2] -39.2% | [3] -19.9% | [4] 5.35% | [5] -2.55% | [6] -3.85%

COc1ccc2nc3c([N+](=O)[O-])ccc(NCCCN(C)C)c3c(NCCCN(C)C)c2c1
inactive: [1] -5.15% | [2] 9.3% | [3] 11.7% | [4] 38.3% | [5] -28.4% | [6] -1.6%

O=C(O)C1CCCCN1O (stereo not drawn)
inactive: [1] -7.85% | [2] -2.15% | [3] -15.9% | [4] 5.75% | [5] 10.9% | [6] -6.15%

C1COCCN2CCOCCOCCN(CCO1)CCOCC2
inactive: [1] 3.6% | [2] 11.2% | [3] -0.25% | [4] 12.7% | [5] 23.6% | [6] 23.7%

Cc1ccc(S(=O)(=O)/C=C/c2ccccc2)cc1
inactive: [1] 8.15% | [2] 6.2% | [3] 1.8% | [4] -10.3% | [5] -2.45% | [6] -10.2%

CCC1([N+](=O)[O-])CC2C=CC1C2 (stereo not drawn)
inactive: [1] 2.2% | [2] -14.3% | [3] -26% | [4] -4.15% | [5] -21.7% | [6] -13.2%

C/C(=N\NS(=O)(=O)c1ccc(C)cc1)c1c(C)noc1C
inactive: [1] -13.4% | [2] 7.55% | [3] 13.3% | [4] 3.85% | [5] 6.3% | [6] 13.3%

O=P(NC1CCCCC1)(NC1CCCCC1)NC1CCCCC1
inactive: [1] 19.1% | [2] -1.75% | [3] -0.75% | [4] 12.1% | [5] 12.8% | [6] 14.2%

N#CC(C(=O)O)C(c1c(Cl)cccc1Cl)C(C#N)C(=O)O (stereo not drawn)
inactive: [1] 23.2% | [2] -6.7% | [3] -0.7% | [4] -1.3% | [5] 5.25% | [6] 15.6%

CCCCCCCCCCCCCCCCCC(CCCCCCCC)CCCCCCCC
inactive: [1] -5.15% | [2] 0.65% | [3] -30.8% | [4] 3.3% | [5] 0.25% | [6] 23.6%

O=C1NC2(CCN(CCc3ccccc3)CC2)Oc2ccccc21
inactive: [1] 28.9% | [2] -10.2% | [3] 15.7% | [4] 17.6% | [5] 11.5% | [6] 11.1%

Cc1ccc(S(=O)(=O)NCCC(=O)O)cc1
inactive: [1] -1.75% | [2] -11.1% | [3] -9.65% | [4] -9.3% | [5] -3.3% | [6] -4.85%

CCCCCCCC/C=C\CCCCCCCC(=O)OC(C)CC(=O)N(C)C (stereo not drawn)
inactive: [1] -18.1% | [2] -23.4% | [3] 10.6% | [4] -6.55% | [5] -11.6% | [6] 3.95%
